Assay outcomes: PubChem, National Center for Advancing Translational Sciences (NCATS)
Sampled rows, rich in hits. Any-hit rate of the full collection: about 7.9%.
LASV entry inh – blocks Lassa virus binding to or entry into cells; Lassa virus pseudotype entry inhibition, cell reporter; Potency, µM (doses to about 37.9 µM), for inactives: top-dose activity change, negative = inhibition, hits mostly inhibitors; 1.2% of 300,000 active; AID 540256; calls by dose curve; tested in HEK293 cells; note: potency is the fitted concentration of half-maximal effect; nearly all actives have a fitted effect of over 50% in size
HCMV antiviral – human cytomegalovirus inhibition; AID 1259415; 4.5% of 410,000 active; HFF cells, HCMV-luciferase reporter, 72 h; stronger effect = lower value; activity change, negative = inhibition, % at 57.5 µM; in the data active = activity change below about -60%; inconclusive = no clear call, values can overlap the other calls; inactive = above about -39%
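Two-dose cell screen: HFF monolayers treated with compounds and infected with luciferase-expressing HCMV at 1 PFU/cell, 72 h at 37C, then lysed for luciferase measurement.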
MARV entry inh – Marburg virus entry inhibition; Marburg virus pseudotyped entry inhibition, cell reporter; Potency, µM (titrated, usually from 37.8 µM), inactives show at the top dose activity change, negative = inhibition, usual class: inhibitors; 1.8% of 300,000 active; calls by dose curve; tested in HEK293 cells; note: potency is the fitted concentration of half-maximal effect
HCV inhibitor – blocks hepatitis C virus; Potency, µM (doses to about 41.8 µM), without a hit: at the top dose activity change, negative = inhibition, actives largely listed as inhibitors; 3.4% of 340,000 active; Huh7.5.1 HCVcc-Cre infection, luciferase reporter, 44 h; AID 651820; active = well fitted inhibition curve with a large enough effect; inconclusive = small, poorly fitted or top-dose-only effect, or another doubt; inactive = no such curve, though single readings can be large or run the other way; note: potency is the fitted concentration of half-maximal effect
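After 44 h co-culture of compound, cells and HCVcc-Cre (~0.5 moi), substrate is added for 15 min at room temperature and luciferase measured over 15 sec. Cells were seeded at 1,000/well and pre-cultured 4 h.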
FMDV antiviral – foot and mouth disease virus antiviral activity. FMDV antiviral cell-based qHTS. Potency, µM (top dose mostly 57.9 µM), without a hit: at the top dose activity change, negative = inhibition, most hits filed as inhibitors. 1.2% of 410,000 active; calls by dose curve; tested in HEK293T cells; note: read-out not given here; potency is the fitted concentration of half-maximal effect; nearly all actives have a fitted effect of over 45% in size
* marks the source's active call; other numbers are inactive results; ! = not confirmed by another sample; [ ] = dose if it differs, or a comment. % is set by controls: 0 for no effect and ±100 for the full control effect.

For COc1ccccc1C(=O)Nc1ccc(Cc2ccncc2)cc1 the results were LASV entry inh -1.9%, HCMV antiviral -2.7, MARV entry inh -31.7%, HCV inhibitor inconclusive and FMDV antiviral -17.2%.
For C=CCC(O)c1nc(C(=O)Nc2ccc(F)cc2)cs1 (centres undefined) the results were HCMV antiviral -13.8.
O=[N+]([O-])c1c(NCCCO)cc(Sc2nc3ccccc3s2)c2nonc12 was read as LASV entry inh -26.4%, MARV entry inh inconclusive, HCV inhibitor -27.4% and FMDV antiviral inconclusive.
Screening Cc1cc(C(=O)COC(=O)c2cccc(O)c2)c(C)n1C1CC1 returned LASV entry inh inconclusive, HCMV antiviral 12.6, MARV entry inh inconclusive, HCV inhibitor inconclusive and FMDV antiviral -30.5%.
Screening CCC(C)N1C(=O)/C(=C\c2ccc(N3CCCCCC3)cc2)C(=O)NC1=S (centres undefined) returned LASV entry inh 25.4%, HCMV antiviral 39.9, MARV entry inh 4.2%, HCV inhibitor 0.7% and FMDV antiviral inconclusive.
For NC(CSCc1ccccc1Cl)C(=O)O (centres undefined) the results were LASV entry inh -28.9%, HCMV antiviral -22.5, MARV entry inh inconclusive, HCV inhibitor 16.4% and FMDV antiviral -6.1%.
Screening COCCNc1ncnc2c1c(-c1ccccc1)cn2-c1cccc(Cl)c1 returned LASV entry inh inconclusive, HCMV antiviral 0.0 and FMDV antiviral -16.7%.
For COc1ccc(Cn2c(SCC(=O)N3CCN(c4ccc(F)cc4)CC3)nc3ccccc32)cc1 the results were HCMV antiviral -67.3*, MARV entry inh -29.5%[46.1 µM] and FMDV antiviral 0.0%.
COc1cc2c(cc1NC(=S)Nc1cccc(C)c1)oc1ccccc12 was read as LASV entry inh 1.2%, HCMV antiviral 31.7, MARV entry inh 15.6%, HCV inhibitor 8.91µM* and FMDV antiviral 64.4%.
Screening CCOc1ccc(NC(=S)N2CCN(C/C=C/c3ccccc3)CC2)cc1 returned HCMV antiviral -30.4, MARV entry inh -21.0%[46.1 µM], HCV inhibitor inconclusive and FMDV antiviral -4.7%.
`CC(=O)N(OCc1ccccc1)[C@@H]1c2cc(C#N)ccc2OC(C)(C)[C@H]1O` gave FMDV antiviral 19.5%.
`COc1ccc(C(=O)Nc2cccc(S(=O)(=O)NCc3ccco3)c2)cc1` gave LASV entry inh -11.4%, HCMV antiviral -18.0, MARV entry inh -18.5%, HCV inhibitor inconclusive and FMDV antiviral 5.2%.
CCC(/C=C1\Sc2ccc(OC)cc2N1CCO)=C\c1sc2ccc(OC)cc2[n+]1CCO was read as LASV entry inh inconclusive, HCMV antiviral -97.7*, MARV entry inh inconclusive, HCV inhibitor 5.01µM* and FMDV antiviral 17.8µM*.
Screening COC(=O)CN(c1cc(Cl)ccc1OC)S(=O)(=O)c1ccc(C)cc1 returned LASV entry inh -15.2%, HCMV antiviral inconclusive, MARV entry inh inconclusive, HCV inhibitor inconclusive and FMDV antiviral 59.7%.
For COc1cc(Cl)c(C)cc1NC(c1ccccc1)c1nnc(-c2ccccc2Cl)o1 (centres undefined) the results were LASV entry inh -10.9%[46.1 µM], HCMV antiviral 106.0, MARV entry inh 3.9%[46.1 µM] and FMDV antiviral -1.4%.
`CCOC(=O)[C@]12CCCC=C1N(CCC1=CCCCC1)C(=O)[C@H](CC(=O)N1CCCC1)C2` gave HCMV antiviral -27.1 and FMDV antiviral -21.7%.
`COc1cc(C(=O)Nc2ccc3c(c2)OCCO3)ccc1OC(C)C` gave LASV entry inh 6.4%, HCMV antiviral 107.7, MARV entry inh 0.1%, HCV inhibitor 12.6µM* and FMDV antiviral -2.7%.
Screening NC(CC(=O)NC(c1ccccc1)(c1ccccc1)c1ccccc1)C(=O)O (centres undefined) returned LASV entry inh 1.7%, HCMV antiviral -69.3*, MARV entry inh -1.2%[46.1 µM], HCV inhibitor 14.2% and FMDV antiviral 2.5%.
Screening Cn1c(CCN2CCCCC2)nc2cc(NC(=O)COc3ccccc3)ccc21 returned HCMV antiviral -73.3*, HCV inhibitor -5.5% and FMDV antiviral -7.6%.
Screening COc1ccc(C2/C(=C(/O)c3ccc(F)cc3)C(=O)C(=O)N2CCCN(C)C)cc1 (centres undefined) returned LASV entry inh 21.8%, HCMV antiviral -82.6*, MARV entry inh 6.3%[46.1 µM], HCV inhibitor -15.8% and FMDV antiviral -7.4%.
For COc1ccc(C(=O)O/N=C(\N)c2ccccn2)c(OC)c1 the results were LASV entry inh inconclusive, HCMV antiviral -74.9*, MARV entry inh inconclusive, HCV inhibitor inconclusive and FMDV antiviral -57.5%.
COc1cc2cc(CN(CCc3cccc(C)c3)C(=S)NCCCN(C)C)c(=O)[nH]c2cc1OC was read as LASV entry inh inconclusive, HCMV antiviral -89.8*, MARV entry inh inconclusive, HCV inhibitor inconclusive and FMDV antiviral -19.5%.
`COC(=O)CCC(C)C1CCC2C3C(O)C[C@@H]4CC(O)CC[C@@]4(C)C3CC(O)[C@]12C` (some centres undefined) gave FMDV antiviral -7.3%.
CCn1c(SCC(=O)Nc2nc(-c3ccccc3)cs2)nnc1-c1ccccc1O was read as LASV entry inh inconclusive, HCMV antiviral 0.9, MARV entry inh inconclusive, HCV inhibitor 11.2µM* and FMDV antiviral 35.5µM*.
Screening Cc1ccc(COC(=O)c2cc([N+](=O)[O-])ccc2N2CCOCC2)cc1 returned HCMV antiviral -63.3*.
Screening CCCN(CC(=O)Nc1ccccc1OC)C(=O)c1cc(-c2ccccc2)nn1-c1ccccc1 returned HCMV antiviral 11.3, HCV inhibitor 11.2µM* and FMDV antiviral -20.9%.
CCn1c(/C=C/c2ccccc2)nc2ccccc2c1=O was read as HCMV antiviral -60.6*, HCV inhibitor inconclusive and FMDV antiviral -24.3%.
For FC(F)Oc1ccc(NC(=S)NCc2ccccc2)cc1 the results were LASV entry inh 13.2%, HCMV antiviral -35.7, MARV entry inh inconclusive, HCV inhibitor 0.7% and FMDV antiviral 36.1%.
`COc1cc(-c2cc(C)c3cccc(OC)c3n2)cc2c1OCCN(C(=O)Cn1nc(C)cc1C)C2` gave FMDV antiviral 15.5%.
Screening COc1ccc(C(=O)NCC(c2ccc3c(c2)OCO3)N2CCN(c3ccccc3F)CC2)cc1 (centres undefined) returned LASV entry inh inconclusive, HCMV antiviral -5.6 and FMDV antiviral -9.0%.
COc1ccc(CCNC(=O)COc2ccc(N(C)S(=O)(=O)c3ccc(Cl)cc3)cc2)cc1 was read as LASV entry inh inconclusive, HCMV antiviral -18.0, MARV entry inh inconclusive, HCV inhibitor 7.08µM* and FMDV antiviral inconclusive.
`CCOC(=O)N1CCc2c(sc3c2c(=O)n(Cc2ccccc2)c(=O)n3Cc2ccccc2F)C1` gave LASV entry inh 11.1%, HCMV antiviral 12.0, MARV entry inh -3.5%, HCV inhibitor 6.5%[8.37 µM] and FMDV antiviral -25.6%.
